Experimental findings from PubChem BioAssay (NCATS) are described below.

Assay [1] has as its target Nuclear receptor ROR-gamma (Homo sapiens) (UniProt P51449). Briefly: qHTS assay for small molecule antagonists of the retinoid-related orphan receptor gamma (ROR-gamma) signaling pathway (AID 651802). Further: nearly all actives have a fitted effect of over 60% in size. Further: potency means the concentration at half of the fitted maximal effect. The following applies: ROR-gamma antagonist cell reporter assay; series mostly up to 92.2 µM. In short, it runs like this: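 Steps: cells dispensed; compound or DMSO transferred by pin tool; doxycycline added to induce the ROR response element-driven luciferase; plates held 16hr at 37C; ONE-Glo added and luminescence measured.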
Background: Quantitative high-throughput screening tests each substance at several concentrations.

Assay [2] in a line: qHTS assay for small molecule antagonists of the retinoid-related orphan receptor gamma (ROR-gamma) signaling pathway - cell viability counter screen (AID 720652; active means well fitted curve in the direction sought with a large enough effect in the repeat runs; an effect the other way counts as inactive or inconclusive;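 further: compound exposure lasted 16 hr before ATP read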; further: potency means the concentration at half of the fitted maximal effect). The note with it: RORgamma reporter cell line viability counter screen; series mostly up to 92.2 µM. In short, it runs like this: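 Steps: seed CHO cells bearing TET-inducible ROR and ROR response element-luciferase; rest 5 hr at 37 C; add compound, then doxycycline; incubate 16 hr; add CellTiter-Glo and read luminescence as ATP-based viability.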

Assay [3] is described as follows: qHTS assay for small molecule agonists of the antioxidant response element (ARE) signaling pathway measured by Nrf2-dependant transcriptional activity (AID 720636; active means well fitted curve in the direction sought with a large enough effect in the repeat runs; an effect the other way counts as inactive or inconclusive;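 further: HepG2 cells with an ARE-driven luciferase reporter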). The note with it: ARE-luc HepG2, Nrf2 luciferase reporter, 16 h; series mostly up to 92.4 µM. Put shortly:
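ONE-Glo luminescence, read 30 min after reagent addition at room temperature, reflected ARE reporter activity in HepG2 cells that had been incubated with compound for 16 hr at 37 C in 1% dialyzed FBS.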

A short description of assay [4]: qHTS for compounds that reverse cellular toxicity of Amyloid beta (A-beta) peptide in yeast: LOPAC Validation Assay (AID 720559). The following applies: yeast expressing A-beta; series mostly up to 46.1 µM. Put shortly: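 Medium dispensed, compounds pinned, A-beta yeast suspension added; plates held at 30 C for 48 hr; absorbance measured at 600 nm to gauge growth; values scaled between DMSO and FeCl3/clioquinol (equimolar) controls.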

Assay [5] in a line: qHTS for Activators of Parkin Expression: LOPAC Validation Assay (NLuc Reporter) (AID 720572). The following applies: Parkin promoter NanoLuc reporter cells, luminescence, percent of positive control, DMSO as zero; series mostly up to 46.1 µM. Put shortly:
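Cells harboring the Parkin-promoter coincidence reporter were treated for 24 h at seven concentrations. NLuc output was measured sequentially after the FLuc channel and scaled between DMSO and positive control values.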

Assay [6] is described as follows: qHTS for Activators of Parkin Expression: LOPAC Validation Assay (FLuc Reporter) (AID 720573). The following applies: Cell line, PRKN promoter firefly luciferase reporter, vehicle wells = 0, positive control = 100%; series mostly up to 46.1 µM. Put shortly:
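Cells seeded, 24 h; compounds pinned, 7-pt dose response; 24 h at 37 C/5% CO2; volume reduced; FLuc reagent 10 min RT; luminescence read. Normalization: DMSO = 0, positive control = 100%.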

Assay [7] addresses Hexokinase-4 (Homo sapiens) + Glucokinase regulatory protein (Homo sapiens) (UniProt P35557+Q14397). Briefly: qHTS assay for inhibitors of recombinant human GCK-GKRP interaction: Diaphorase-coupled assay (AID 743205). The following applies: G6PDH/diaphorase resorufin fluorescence; series mostly up to 57.5 µM. Put shortly: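 25 mM Hepes pH 7.6, 5 mM glucose, 0.4 mM ATP, 4 U/ml G6PDH; 10 nM each GST-GCK/FLAG-GKRP. Kinetic fluorescence read, 1/min × 30 min. Normalized: DMSO ± enzyme = max/min.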

Assay [8] addresses Arylsulfatase A (Homo sapiens) (UniProt P15289). Nature of the assay: qHTS screen for enhancers of Arylsulfatase A (ASA1): LOPAC Validation Assay (AID 720538). The note with it: ASA enzyme activity, LOPAC qHTS enhancer assay; series mostly up to 57.5 µM. Put shortly:
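MLD patient fibroblasts (SV40, ASA-I179S), 1536-well; adhere 6 hrs; cpd 48h, 37 degree C, 5% CO2; pNCS 0.5mM final in lysis buffer, 14h RT; stop 1N NaOH final; fluor. Ex525/Em598.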

Each structure is given as a SMILES string. Results filed as inconclusive are left out. Activity calls are given as the source filed them. Unless noted, the call rests on the fitted dose curve; in most records, active means well fitted curve in the direction sought with a large enough effect; inconclusive means small, poorly fitted or top-dose-only effect, or another doubt; inactive means no such curve, though single readings can be large; an effect the other way counts as inactive or inconclusive. Numbered stars: 1 amine (or outer) side, 2 acyl side, 3 side chain; on linkers, the order of the positions; unused ones are H or OH. Bridge positions count the residues as written; N and C are the ends. Square brackets hold non-standard residues; d marks the D form. Peptide text beside a SMILES is read from it. I, II: the chains in the order shown. Actinocin(9to1) = Cc1c2oc3c(C)ccc(C(=O)[*:1])c3nc-2c(C(=O)[*:2])c(N)c1=O; NMeV = CN[C@H](C(=O)O)C(C)C; Sar = CNCC(=O)O

Chain of Nuclear receptor ROR-gamma (Homo sapiens) (P51449 whole entry, looked up): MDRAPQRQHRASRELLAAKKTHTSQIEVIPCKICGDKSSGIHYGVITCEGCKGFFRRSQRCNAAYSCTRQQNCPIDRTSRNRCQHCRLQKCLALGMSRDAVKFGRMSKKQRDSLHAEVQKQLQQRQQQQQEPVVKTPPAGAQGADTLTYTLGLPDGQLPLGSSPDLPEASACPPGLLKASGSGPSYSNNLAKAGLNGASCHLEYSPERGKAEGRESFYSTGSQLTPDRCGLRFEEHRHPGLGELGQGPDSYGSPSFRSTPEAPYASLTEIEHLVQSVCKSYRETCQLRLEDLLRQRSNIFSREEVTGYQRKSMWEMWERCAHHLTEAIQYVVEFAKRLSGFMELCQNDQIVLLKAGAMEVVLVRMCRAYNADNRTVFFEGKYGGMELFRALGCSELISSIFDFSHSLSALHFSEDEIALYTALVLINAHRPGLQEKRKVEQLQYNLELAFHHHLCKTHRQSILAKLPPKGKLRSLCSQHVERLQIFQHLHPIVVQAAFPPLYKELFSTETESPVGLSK
Chain of Hexokinase-4 (Homo sapiens) + Glucokinase regulatory protein (Homo sapiens) (P35557 whole entry, looked up): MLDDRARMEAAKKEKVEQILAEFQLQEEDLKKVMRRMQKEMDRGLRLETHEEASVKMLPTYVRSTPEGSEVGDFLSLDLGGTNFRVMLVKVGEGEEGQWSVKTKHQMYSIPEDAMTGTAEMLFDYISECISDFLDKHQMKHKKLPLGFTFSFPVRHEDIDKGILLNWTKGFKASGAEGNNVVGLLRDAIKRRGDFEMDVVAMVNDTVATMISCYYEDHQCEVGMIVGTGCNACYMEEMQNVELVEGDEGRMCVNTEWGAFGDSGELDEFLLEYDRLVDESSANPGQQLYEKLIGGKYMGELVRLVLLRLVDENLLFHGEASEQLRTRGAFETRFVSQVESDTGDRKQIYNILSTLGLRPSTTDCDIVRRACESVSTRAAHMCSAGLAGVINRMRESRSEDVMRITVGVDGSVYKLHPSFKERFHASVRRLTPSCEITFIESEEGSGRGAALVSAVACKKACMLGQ
Chain of Hexokinase-4 (Homo sapiens) + Glucokinase regulatory protein (Homo sapiens) (Q14397 whole entry, looked up): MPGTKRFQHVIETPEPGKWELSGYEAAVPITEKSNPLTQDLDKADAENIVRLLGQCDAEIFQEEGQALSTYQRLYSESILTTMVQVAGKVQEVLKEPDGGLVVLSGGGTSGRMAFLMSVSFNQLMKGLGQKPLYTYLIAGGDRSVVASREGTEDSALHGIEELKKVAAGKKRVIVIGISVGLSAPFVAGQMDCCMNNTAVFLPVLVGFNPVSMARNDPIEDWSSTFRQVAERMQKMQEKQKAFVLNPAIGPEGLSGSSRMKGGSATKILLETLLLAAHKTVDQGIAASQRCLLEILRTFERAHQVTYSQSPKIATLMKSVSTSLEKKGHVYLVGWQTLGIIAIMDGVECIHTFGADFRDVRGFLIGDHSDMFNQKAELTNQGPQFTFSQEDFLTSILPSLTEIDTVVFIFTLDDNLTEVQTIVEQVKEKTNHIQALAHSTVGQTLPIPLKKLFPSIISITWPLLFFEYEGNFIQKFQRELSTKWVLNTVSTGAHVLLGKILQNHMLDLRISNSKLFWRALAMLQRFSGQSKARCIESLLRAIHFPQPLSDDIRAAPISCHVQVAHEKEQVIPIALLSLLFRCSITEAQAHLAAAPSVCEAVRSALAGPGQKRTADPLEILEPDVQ
Chain of Arylsulfatase A (Homo sapiens) (P15289 whole entry, looked up): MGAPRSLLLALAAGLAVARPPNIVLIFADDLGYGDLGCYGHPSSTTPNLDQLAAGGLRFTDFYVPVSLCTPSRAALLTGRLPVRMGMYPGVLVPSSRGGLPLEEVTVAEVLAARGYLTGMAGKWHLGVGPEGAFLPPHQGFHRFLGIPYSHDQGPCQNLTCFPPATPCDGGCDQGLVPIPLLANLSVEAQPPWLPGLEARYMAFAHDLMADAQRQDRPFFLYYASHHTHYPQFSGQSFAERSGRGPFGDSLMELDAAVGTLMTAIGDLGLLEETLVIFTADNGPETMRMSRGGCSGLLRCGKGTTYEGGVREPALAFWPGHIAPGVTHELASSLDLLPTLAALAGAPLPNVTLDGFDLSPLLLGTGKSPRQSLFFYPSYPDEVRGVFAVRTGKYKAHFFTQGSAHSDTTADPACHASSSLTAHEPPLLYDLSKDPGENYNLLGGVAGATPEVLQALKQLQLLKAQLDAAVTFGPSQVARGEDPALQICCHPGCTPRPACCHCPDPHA

In the case of `C=C(CC)C(=O)c1ccc(OCC(=O)O)c(Cl)c1Cl`, the Potency in assay [1] is 37.6 µM (active). Besides, the Potency entry in assay [2] was “inactive”.
For `CN(C)/N=N/c1nc[nH]c1C(N)=O`, the Potency result in assay [1], in assay [3] and in assay [2] was “inactive” throughout.
Regarding `C[C@]12CC[C@@H]3c4ccc(O)cc4CC[C@H]3[C@@H]1CC[C@@H]2O`, in assay [1], the Potency was 33.5 µM (active). For the same compound, the compound was classed as inactive in assay [4], in assay [5], in assay [6] and in assay [7]. For the same compound, in assay [3], the Potency entry was “inactive”.
Turning to `CC(=O)Oc1ccc(C(c2ccc(OC(C)=O)cc2)c2ccccn2)cc1`, the Potency entry in assay [1], in assay [3] and in assay [2] was “inactive” in each case.
As to `O=c1ccc2ccccc2o1`, the Potency entry in assay [1], in assay [3] and in assay [2] was “inactive” each time.
Turning to `COc1cccc2c1C(=O)c1c(O)c3c(c(O)c1C2=O)C[C@@](O)(C(C)=O)C[C@@H]3O[C@H]1C[C@H](N)[C@H](O)[C@H](C)O1`, the results for the Potency in assay [1] and in assay [2] were 18.8 µM (active) and 13.3 µM (active), respectively.
Turning to `CN1C2CCC1CC(OC(=O)c1c[nH]c3ccccc13)C2` (configuration not stated), the result in assay [8], in assay [4], in assay [5], in assay [6] and in assay [7] was inactive.
Consider `Oc1ccc(O)cc1`, for which the Potency in assay [1] is 10.6 µM (active). Further, the result in assay [8], in assay [4], in assay [5], in assay [6] and in assay [7] was inactive.
As for `Cc1c2oc3c(C)ccc(C(=O)N[C@@H]4C(=O)N[C@H](C(C)C)C(=O)N5CCC[C@H]5C(=O)N(C)CC(=O)N(C)[C@@H](C(C)C)C(=O)O[C@@H]4C)c3nc-2c(C(=O)N[C@@H]2C(=O)N[C@H](C(C)C)C(=O)N3CCC[C@H]3C(=O)N(C)CC(=O)N(C)[C@@H](C(C)C)C(=O)O[C@@H]2C)c(N)c1=O` (I: T[dV]P[Sar][NMeV] / II: T[dV]P[Sar][NMeV]; ester I:1-I:C, II:1-II:C; linker I:N-II:N via Actinocin(9to1)), the Potency in assay [1] is 0.0266 µM (active); in assay [2], 0.106 µM (active).
